The list is not random: actives were taken first. Their share in the collection is about 7.4%.
FLuc modulator = firefly luciferase modulation, counter-screen for miR-21 project; purified FLuc, Km substrates, luminescence inhibition; AID 588342; Potency, µM (highest dose often 57.5 µM), inactives show at the highest dose activity change, negative = inhibition, actives largely listed as inhibitors; actives 6.9% (n = 360,000);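 note: plate controls were vehicle for no effect and reference inhibitor for full effect; nearly all actives have a fitted effect of over 55% in size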
Target sequence (P08659 whole entry, looked up): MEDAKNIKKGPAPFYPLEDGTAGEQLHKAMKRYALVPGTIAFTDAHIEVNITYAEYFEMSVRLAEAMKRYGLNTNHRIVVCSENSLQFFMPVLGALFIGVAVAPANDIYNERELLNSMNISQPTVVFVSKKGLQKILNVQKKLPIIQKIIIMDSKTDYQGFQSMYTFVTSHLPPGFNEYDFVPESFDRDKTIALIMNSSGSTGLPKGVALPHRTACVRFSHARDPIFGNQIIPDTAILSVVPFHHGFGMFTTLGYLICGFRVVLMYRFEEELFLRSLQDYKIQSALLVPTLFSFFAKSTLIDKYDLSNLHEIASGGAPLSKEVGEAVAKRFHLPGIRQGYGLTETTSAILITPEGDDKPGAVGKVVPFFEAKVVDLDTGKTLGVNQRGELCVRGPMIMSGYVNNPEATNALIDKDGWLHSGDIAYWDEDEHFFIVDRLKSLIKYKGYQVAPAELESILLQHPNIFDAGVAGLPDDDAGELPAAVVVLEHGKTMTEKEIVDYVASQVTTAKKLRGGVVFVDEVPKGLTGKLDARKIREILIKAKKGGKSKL
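Purified P. pyralis luciferase, 10 nM final, with Km-level 10 uM D-luciferin and 10 uM ATP in 50 mM Tris acetate pH 7.5, 10 mM Mg acetate, 0.01% Tween-20, 0.05% BSA; 6-point qHTS titration about 60 µM downward; luminescence read.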
ELG1 genotox = genotoxicity induction in ELG1-luciferase HEK293T cells. HEK293T ELG1-luciferase reporter, luminescence, 16 h. Potency, µM (series often up to 46 µM), for inactives: at the top dose activity change, positive = activation, hits mostly activators. actives 1.3% (n = 330,000); note: % of control where 0% means no effect; nearly all actives have a fitted effect of over 60% in size
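After overnight (16 hr) compound treatment at 37 °C, ELG1-luciferase HEK293T cells were lysed with ONE-Glo; luminescence quantified 30 min later at room temperature.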
SMN2 splice up = SMN2 splice variant enhancement. HEK293 SMN2-luciferase splicing reporter, luminescence, 30-36 h. Potency, µM (doses to about 46.1 µM), inactives show at the highest dose activity change, positive = activation, usual class: activators. actives 2.8% (n = 210,000). AID 1458; note: % of control where 0% means no effect; nearly all actives have a fitted effect of over 55% in size
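qHTS luciferase splicing reporter: luminescence rises when SMN2 exon 7 is included in transfected HEK293 cells. Compound exposure lasted 30-36 h at 37C, with 4.5 mM final sodium butyrate as control, followed by a ONE-Glo read.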
Rab9 promoter act = activates the Rab9 promoter. Potency, µM (titrated, usually from 9.22 µM), for inactives: at the top dose activation, negative = inhibition, usual class: activators. actives 2.8% (n = 320,000). Huh7 Rab9 promoter-luciferase reporter, luminescence, 24 h; note: % of control where 0% means no effect; nearly all actives have a fitted effect of over 60% in size
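Quantitative HTS format; Huh7 Rab9-luciferase reporter cells (1500/well) receive compound 2 h post-plating, incubate 24 h at 37 °C, then get luciferase reagent for 10 min before luminescence reading.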
NPC1 prom act = NPC1 promoter activation; Huh7 NPC1 promoter luciferase reporter, 24 h; Potency, µM (top dose mostly 9.22 µM), for inactives: top-dose activation, most hits filed as activators; actives 2.4% (n = 320,000); AID 485313; note: % of control where 0% means no effect; nearly all actives have a fitted effect of over 60% in size
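NPC1 promoter–luciferase Huh7 cells; 24 h compound; luminescence.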
KinaseGlo FLuc = counter-screen: inhibitors of Kinase-Glo firefly luciferase; Q27757; Kinase-Glo luciferase, ATP luminescence, 8 min; Potency, µM (series often up to 38.3 µM), for inactives: at the highest dose activity change, negative = inhibition, actives largely listed as inhibitors; actives 0.28% (n = 200,000); AID 1379; note: % is set by controls: 0 for no effect and ±100 for the full control effect; nearly all actives have a fitted effect of over 60% in size
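Inhibition of Kinase-Glo luciferase light generation was assessed at 10 uM ATP in pH 7.2 imidazole buffer, with luminescence measured after eight minutes at ambient temperature.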
* = called active by the depositor; u = inconclusive; x = no result shown; [ ] = remark or other dose. Calls come from the whole dose curve; as a rule, active = well fitted curve in the direction sought with a large enough effect; inconclusive = small, poorly fitted or top-dose-only effect, or another doubt; inactive = no such curve, though single readings can be large; an effect the other way counts as inactive or inconclusive. Potency is the fitted concentration of half-maximal effect.

SMILES	FLuc modulator	ELG1 genotox	SMN2 splice up	Rab9 promoter act	NPC1 prom act	KinaseGlo FLuc
CC(=O)N/C(N)=N/c1nc(=O)c2ccccc2s1	13µM*	18µM*	x	2.5µM*	u	x
CCc1ccc(OCC(=O)N(Cc2ccc(OC)cc2)C2CCS(=O)(=O)C2)cc1 (stereo not given)	1%	x	x	x	x	x
CCNc1nc(NC(C)CC)nc(Oc2ccc(OCC)nn2)n1 (stereo not given)	-2%	u	5.6µM*	-3%	-9%	0%
COc1ccc(NC(=O)C(=O)c2cn(CC(=O)N3CCCC3)c3ccccc23)cc1	12µM*	u	x	-21%	-16%	x
CC(=O)c1ccc(NC(=O)CSc2nccn2Cc2ccco2)cc1	17µM*	x	x	x	x	x
Cc1ccccc1Cn1c(-c2ccc(=O)[nH]c2)nc2ccccc21	5%	9%	x	2%[1.84 µM]	-2%	x
O=C[C@@H]1CCCN1C(=O)[C@@H]1CCCN1C(=O)OCc1ccccc1	x	x	0%	x	x	x
O=C(Nc1ccc(N2CCCC2)cc1)c1ccccc1F	2.1µM*	u	2.8µM*	0.5µM*	0.5µM*	-20%
COc1ccccc1N/C=C(\C#N)c1nc2ccccc2[nH]1	3.4µM*	9%	x	-28%	-16%	-9%
CC(=O)c1cccc(NC(=S)NC(=O)c2ccc(Br)cc2)c1	-13%	u	u	u	u	2%
CC(=O)Nc1cccc(OCCCNC(=O)c2ccc(C(C)(C)C)cc2)c1	19µM*	0%	x	17%	14%	x
CCOc1ccc(NC(=O)c2cnn3c2NC(c2cccc(OC)c2)=CC3c2ccccc2)cc1 (stereo not given)	-3%	x	x	x	x	x
COc1ccc2c(N)c(C(=O)NN)[nH]c2c1	17µM*	-6%	x	-3%	-2%	x
O=C(CSc1nnc2[nH]c(=O)cc(-c3ccccc3)n12)Nc1ccccc1C(F)(F)F	2.7µM*	x	x	x	x	x
COc1ccc(CNC(=O)c2cc(Nc3ccccc3C)nc3ccccc23)cc1	u	x	-3%	x	x	x
N#C/C(=C\c1ccc(-c2ccc(C(=O)O)cc2)o1)C(=O)NCC1CCCO1 (stereo not given)	u	6%	u	24%	u	0%
Clc1ccc(CN2CCC(CNc3ncnc4onc(-c5ccc(Cl)cc5)c34)CC2)cc1	1%	x	-24%	x	x	x
Cc1cc(C)cc(NC(=O)c2cc(C)nc3c2c(C)nn3-c2ccccc2)c1	4%	x	x	x	x	x
CC(C)(C)c1ccc(C(=O)NCCCNC(=O)c2cccnc2)cc1	17µM*	21%	x	u	25%	x
Cc1ccc2nc(NC(=O)c3ccc4ncsc4c3)sc2c1	0.95µM*	2.9µM*	7.1µM*	1.3µM*	1.6µM*	2%
O=C(CSc1nnc(-c2ccccc2)o1)N1CCCCC1	15µM*	u	x	2.5µM*	2.8µM*	x
Cc1ccc(NC(=O)c2ccc(C(C)(C)C)cc2)cc1[N+](=O)[O-]	6µM*	u	15%	u	u	-3%
O=C(O)c1ccc2c(c1)OCCCO2	-1%	0%	x	0%	0%	x
N/C(=N\OC(=O)CC1CCCCC1)c1ccccn1	0.6µM*	u	16%	15%	20%	-12%
Cc1noc(-c2ccc(-c3noc(-c4ccc(Cl)cc4)n3)cc2)n1	0%	x	x	x	x	x
SMILES	FLuc modulator	ELG1 genotox	SMN2 splice up	Rab9 promoter act	NPC1 prom act	KinaseGlo FLuc
CC(C)(C)OC(=O)N1CCC(c2c(C(=O)N3CCC(c4ccccc4)C3)cnn2-c2cccc(Cl)c2)CC1 (stereo not given)	-4%	x	x	x	x	x
S=C(NCCc1ccccc1)Nc1ccc(Cl)cc1	17µM*	12%	10µM*	23%	24%	0%
COc1cc2ccccc2cc1C(=O)Nc1ccccc1N1CCN(S(C)(=O)=O)CC1	0%	x	-7%	x	x	-3%
O=C(Oc1ccc(/C=N/O)cc1)c1ccccc1Cl	9.5µM*	13%	7%	-1%	-2%	-1%
COc1ccc(CCNC(=O)Cn2c(=O)cc(C(F)(F)F)c3c(C)nn(C)c32)cc1OC	-8%	x	x	x	x	x
Cc1ccc(CNC(=O)[C@@H]2C[C@H]2[C@@H](NP(=O)(c2ccccc2)c2ccccc2)c2ccccc2)o1	x	x	-11%	x	x	3%
COCOc1c2c(c(OCOC)c3c(OCOC)cccc13)/C(=N/N[S+](=O)([O-])c1ccc(C)cc1)C1=C2CCCC1	x	x	5%	x	x	1%
CCOC(=O)C1CCCN(C2=NC(=O)/C(=C/c3ccc(OC)cc3OC)S2)C1 (stereo not given)	u	-3%	x	-6%	-4%	x
Cc1cc2oc(=O)c(CC(=O)NCCc3ccccc3F)c(C)c2c2occ(C(C)(C)C)c12	u	x	-2%	x	x	x
CC(C)(C)C(=O)Nc1ccc(C(=O)OC2CCCCC2)cc1	4.3µM*	u	35µM*	1.4µM*	1.4µM*	-2%
CN(C)c1ccc(C(CNC(=O)Cc2ccc(Cl)cc2)N2CCOCC2)cc1 (stereo not given)	-3%	x	x	x	x	x
CCCC(=O)Nc1ccc(C(=O)Nc2cccc(OC)c2)cc1	u	12%	-7%	12%	21%	-19%
COc1ccc(CNC(=O)C(=O)NCC(c2ccco2)S(=O)(=O)c2ccc(Cl)cc2)cc1 (stereo not given)	-2%	x	x	x	x	x
O=C(O)Cc1sc(-c2ccccc2Cl)nc1-c1ccccc1	24µM*	-11%	-21%	4%	-6%	-6%
Clc1nc(-c2cccnc2)nc2scc(-c3ccccc3)c12	12µM*	u	15%	28%	u	-3%
CCCC(=O)Nc1cccc(-c2cn3cccnc3n2)c1	-19%	9%	7%	-4%	4%	0%
Cc1c(CCC(=O)N2CCC(C(=O)O)CC2)c(=O)oc2cc3oc4c(c3cc12)CCCC4	11µM*	0%	x	5%	0%	x
CC(C)CN(c1ccccc1)S(=O)(=O)c1nnc(NC(=O)C(C)C)s1	1%	1%	x	-4%	-2%	x
CC(C)Oc1ccc(CNC(=O)C2CCN(c3nc4ccccc4nc3C(F)(F)F)CC2)cc1	-1%	x	x	x	x	x
N/C(=N\OC(=O)c1cccc2ccccc12)c1ccccn1	1.2µM*	10µM*	x	u	u	x
Nc1nc(SCc2ccccc2)ns1	u	18µM*	13µM*	u	28%	2%
O=C(NC1CCCCCC1)C(=S)NC1CCCCC1	5.4µM*	u	-36%	-4%	2.5µM*	-5%
COc1ccc(-c2cc(C(=O)OCC(=O)N3CCOCC3)c3ccccc3n2)cc1	x	1%	x	x	x	x
O=C(Nc1ccncc1)c1ccc(Cl)c(Cl)c1	-16%	5%	x	0%	1%	x
COc1ccc(Nc2nc3ccccc3c(=O)s2)c(OC)c1	4%	2%	6%	3%	0%	-1%
